This is an account of results in PubChem BioAssay (Tox21).

Test [1] in a line: Nuclear factor erythroid 2-related factor 2/antioxidant responsive element (Nrf2/ARE) small molecule agonists: qHTS cell viability counter screen in human keratinocytes (AID 1919968; active = well fitted curve in the direction sought with a large enough effect in the repeat runs; an effect the other way counts as inactive or inconclusive; also: nearly all actives have a fitted effect of over 55% in size; also: potency is read from the fitted curve at half-maximal effect). The essentials: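 Seed 1,500 KeratinoSens cells per well, then incubate 5 h at 37 C/5% CO2. Add compounds in DMSO and incubate 23 h. Add CellTiter-Fluor, wait 1 h and read fluorescence.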
(In qHTS, concentration-response curves come from the screen itself.)

Test [2] is described as follows: Nuclear factor erythroid 2-related factor 2/antioxidant responsive element (Nrf2/ARE) small molecule agonists: luciferase reporter gene qHTS assay in human keratinocytes (AID 1919969). Also: nearly all actives have a fitted effect of over 35% in size. For orientation: A reporter such as luciferase makes a cellular process visible.
For test [3], the target named is Gonadotropin-releasing hormone receptor (Homo sapiens) (UniProt P30968). In words: Human gonadotropin-releasing hormone receptor (GnRHR) small molecule agonists, calcium flux assay in GnRHR-HEK293 cells (AID 1920063). Also: nearly all actives have a fitted effect of over 35% in size. The method, boiled down:
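Cells: HEK293 stably expressing human GnRHR. Steps: overnight (18 h) culture, 1 h calcium dye loading at 37 C, compound addition, kinetic fluorescence read at 480/540 nm. Each compound tested at 15 concentrations in triplicate.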
On the technique in general: A change in cytosolic calcium serves as a functional read-out for many receptors and channels.

Test [4] concerns the target KiSS-1 receptor (Homo sapiens) (UniProt Q969F8). In words: Human kisspeptin (KISS1R) small molecule agonists, calcium flux assay in KISS1R-HEK293 cells (AID 1920064; active = well fitted curve in the direction sought with a large enough effect in the repeat runs; an effect the other way counts as inactive or inconclusive). The method, boiled down:
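Cells plated and incubated 18 h; dye added, 1 h at 37 C; compounds in DMSO pinned in; signal read at 480/540 nm every second for 3 min. Each compound tested at 15 concentrations in triplicate.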

A short description of test [5]: p53 small molecule agonists, cell-based qHTS assay with human liver microsomes: qHTS cell viability counter screen (AID 1963579). Also: nearly all actives have a fitted effect of over 45% in size. The method, boiled down:
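Tox21 library compounds, delivered from DMSO stocks, were tested on p53RE-bla cells together with 0.5 mg/mL human liver microsomes and 0.5 mg/mL NADPH (final) over 16 h at 37 C; CellTiter-Glo luminescence served as the cytotoxicity measure.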

Test [6] in a line: p53 small molecule agonists, cell-based qHTS assay with rat liver microsomes: qHTS cell viability counter screen (AID 1963580). Also: nearly all actives have a fitted effect of over 45% in size. The method, boiled down: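 Intracellular ATP, by CellTiter-Glo luminescence, defines viability. HCT-116 p53RE-bla cells, 4,000 per well, were compound-treated in the presence of rat liver microsomes and NADPH for 16 h at 37 C.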
Test [7] is described as follows: p53 small molecule agonists, cell-based qHTS assay: qHTS cell viability counter screen (AID 1963581). Also: nearly all actives have a fitted effect of over 45% in size. The method, boiled down: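 Cells: HCT-116 with p53 response element-driven beta-lactamase. Treatment: 16 h, 37 C, compounds in DMSO. Read: CellTiter-Glo luminescence after 30 min RT.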
Test [8] can be described thus: p53 small molecule agonists, cell-based qHTS assay (AID 1963582; active = well fitted activation curve with a large enough effect in the signal ratio in the repeat runs, not every such curve was filed as active; the % refers to the signal ratio). The method, boiled down:
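Quantitative HTS in p53RE-bla cells: after a 5 h settling period, compounds delivered in DMSO were left on cells for 16 h at 37 C, and reporter induction was measured as fluorescence following 2 h substrate loading.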

In test [9] the target is 5-hydroxytryptamine receptor 2A (Homo sapiens) (UniProt P28223). The test can be described thus: 5-hydroxytryptamine receptor 2A (HTR2A) small molecule antagonists, cell-based qHTS assay (AID 1963586). Also: nearly all actives have a fitted effect of over 45% in size. The method, boiled down: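 Antagonist-mode intracellular calcium assay: DOI (4 nM) added after 5 min compound pre-incubation at room temperature to dye-loaded HTR2A-CHO cells. Fluorescence followed for 3 min, sampled every second.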
Sequence of 5-hydroxytryptamine receptor 2A (Homo sapiens) (P28223 whole entry, looked up): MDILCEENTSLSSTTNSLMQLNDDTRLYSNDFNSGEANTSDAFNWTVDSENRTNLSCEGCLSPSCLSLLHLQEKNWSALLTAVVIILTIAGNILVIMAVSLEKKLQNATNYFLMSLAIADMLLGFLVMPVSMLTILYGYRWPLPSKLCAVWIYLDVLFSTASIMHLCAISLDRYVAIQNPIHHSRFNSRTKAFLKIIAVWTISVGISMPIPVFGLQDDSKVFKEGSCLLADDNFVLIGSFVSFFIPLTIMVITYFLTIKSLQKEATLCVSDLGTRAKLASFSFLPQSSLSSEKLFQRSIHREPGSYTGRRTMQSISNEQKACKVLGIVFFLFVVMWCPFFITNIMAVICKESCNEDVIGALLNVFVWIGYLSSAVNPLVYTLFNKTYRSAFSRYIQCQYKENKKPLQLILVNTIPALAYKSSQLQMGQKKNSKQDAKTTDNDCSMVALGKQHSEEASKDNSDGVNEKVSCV

The target is the same in test [10]. The test can be described thus: 5-hydroxytryptamine receptor 2A (HTR2A) small molecule agonists, cell-based qHTS assay (AID 1963587). Also: nearly all actives have a fitted effect of over 30% in size. The method, boiled down:
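Kinetic calcium-flux fluorescence (2 min, 1 sec intervals) after compound addition in agonist mode. HTR2A-CHO cells were cultured 18 h, then dye-loaded 1 h at 37 C.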

In test [11] the target is Muscarinic acetylcholine receptor M1 (Homo sapiens) (UniProt P11229). In words: Cholinergic receptor muscarinic 1 (CHRM1) small molecule antagonists, cell-based qHTS assay (AID 1963588). Also: nearly all actives have a fitted effect of over 40% in size. The essentials: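 CHRM1-CHO calcium-flux assay, antagonist mode. Cells were seeded 18 h, dye-loaded 1 h at 37 C and given compound for 5 min at RT, then acetylcholine was added at 50nM. FDSS fluorescence was read 3 min; 15 concentrations, three runs.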
Sequence of Muscarinic acetylcholine receptor M1 (Homo sapiens) (P11229 whole entry, looked up): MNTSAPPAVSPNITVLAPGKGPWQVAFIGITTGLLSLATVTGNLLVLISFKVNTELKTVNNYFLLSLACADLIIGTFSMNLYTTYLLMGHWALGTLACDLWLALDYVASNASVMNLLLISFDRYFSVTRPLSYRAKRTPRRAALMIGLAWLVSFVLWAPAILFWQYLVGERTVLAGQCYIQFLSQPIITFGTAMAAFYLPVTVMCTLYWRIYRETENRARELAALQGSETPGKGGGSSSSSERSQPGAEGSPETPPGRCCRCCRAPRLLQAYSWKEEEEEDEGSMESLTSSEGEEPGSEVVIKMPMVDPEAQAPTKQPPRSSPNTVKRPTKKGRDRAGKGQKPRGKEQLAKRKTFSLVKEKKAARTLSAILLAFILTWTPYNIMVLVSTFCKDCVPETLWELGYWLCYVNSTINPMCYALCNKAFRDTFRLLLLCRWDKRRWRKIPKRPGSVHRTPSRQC

Test [12] has the same target. In words: Cholinergic receptor muscarinic 1 (CHRM1) small molecule agonists, cell-based qHTS assay (AID 1963589). Also: nearly all actives have a fitted effect of over 35% in size. The method, boiled down: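 Agonist-mode qHTS in CHO cells stably carrying human muscarinic M1. Intracellular calcium is tracked by fluorescence every second after compound transfer; each compound runs at 15 concentrations in three independent runs.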
A short description of test [13]: cAMP Responsive Elements (CRE) small molecule agonists, cell-based qHTS assay (AID 1963590). The essentials: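 Agonist mode qHTS in CRE-bla HEK 293T cells: compounds dosed from DMSO for 3 h at 37 C/5% CO2, followed by LiveBLAzer B/G FRET substrate for 2 h at room temperature.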
The nature of test [14]: cAMP Responsive Elements (CRE) small molecule antagonists, cell-based qHTS assay (AID 1963591; active = well fitted inhibition curve with a large enough effect in the signal ratio in the repeat runs, not every such curve was filed as active; the % refers to the signal ratio). The method, boiled down: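 Antagonist mode: test compounds are co-incubated with the adenylyl cyclase activator NKH477 (0.25 uM final) on CRE-bla HEK293T cells for 3 h at 37 °C, followed by LiveBLAzer substrate loading.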
Test [15] deals with Beta-2 adrenergic receptor (Homo sapiens) (UniProt P07550). The test can be described thus: Adrenergic beta2 receptor (ADRB2) small molecule antagonists, cell-based qHTS assay (AID 1963592). Also: series mostly up to about 92 µM; nearly all actives have a fitted effect of over 50% in size. The method, boiled down:
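Cells (CHO, stable ADRB2 overexpression) incubated 18-20hr at 37C; compounds added from DMSO; agonist mix (1nM isoproterenol, 100uM IBMX, 25uM Ro-20-1724) added; 0.5hr RT; d2-cAMP and anti-cAMP-cryptate added; 1hr RT; 665/615 nm read.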

Test [16] has the same target. In words: Adrenergic beta2 receptor (ADRB2) small molecule agonists, cell-based qHTS assay (AID 1963593).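 Also: CHO cells stably overexpressing human ADRB2.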 The method, boiled down:
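CHO cells stably over-expressing ADRB2 were plated overnight at 37C, then dosed with compounds plus a stimulation mix containing 100uM IBMX and 25uM Ro-20-1724 for 0.5hr at room temperature. cAMP was measured by HTRF competition, 1hr.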

Test [17] has as its target D(2) dopamine receptor (Homo sapiens) (UniProt P14416). The test can be described thus: Dopamine D2 receptor (DRD2) small molecule agonists, cell-based qHTS assay (AID 1963594). Also: nearly all actives have a fitted effect of over 35% in size. The essentials:
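cAMP accumulation in DRD2-HEK293 cells measured by HTRF after 1 h detection; compounds added 10 min before NKH477 (200nM […]) forskolin-analogue stimulation, 30 min at room temperature, with Ro20-1724 present at 0.1 mM final.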

The target is the same in test [18]. In words: Dopamine D2 receptor (DRD2) small molecule antagonists, cell-based qHTS assay (AID 1963595; active = well fitted inhibition curve with a large enough effect in the signal ratio in the repeat runs, with a control signal flat; the % refers to the signal ratio). The method, boiled down:
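DRD2-HEK293; 0.1 mM Ro20-1724; cpd 10 min RT; NKH477 200 nM + quinpirole 12 nM, 30 min RT; HTRF cAMP (cAMP-d2/anti-cAMP cryptate), 665/620 nm ratio after 1 h.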

A short description of test [19]: p53 small molecule agonists, cell-based qHTS assay with human liver microsomes (AID 1963577).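 Also: p53 response element beta-lactamase reporter cells with liver microsomes plus NADPH.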 The essentials:
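Metabolically competent format: test substances, human liver microsomes and NADPH (both 0.5 mg/mL final) incubated with p53RE-bla cells 16 h at 37 C. Beta-lactamase reporter signal then quantified by fluorescence.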

Inconclusive results are not listed. The source made the active and inactive calls. Unless noted, calls follow the shape of the full dose curve.

Sequence of Beta-2 adrenergic receptor (Homo sapiens) (P07550 whole entry, looked up): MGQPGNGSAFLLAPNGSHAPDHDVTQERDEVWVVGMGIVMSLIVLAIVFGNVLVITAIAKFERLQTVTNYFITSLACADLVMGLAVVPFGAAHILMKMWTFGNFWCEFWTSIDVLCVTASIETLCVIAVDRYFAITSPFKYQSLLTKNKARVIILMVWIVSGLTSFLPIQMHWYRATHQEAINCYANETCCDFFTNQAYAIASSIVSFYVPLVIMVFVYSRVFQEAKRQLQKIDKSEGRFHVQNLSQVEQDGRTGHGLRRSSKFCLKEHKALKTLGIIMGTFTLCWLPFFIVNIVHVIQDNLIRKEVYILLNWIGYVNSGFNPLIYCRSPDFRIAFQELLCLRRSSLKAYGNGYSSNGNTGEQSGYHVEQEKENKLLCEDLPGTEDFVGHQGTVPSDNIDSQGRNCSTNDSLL
Sequence of KiSS-1 receptor (Homo sapiens) (Q969F8 whole entry, looked up): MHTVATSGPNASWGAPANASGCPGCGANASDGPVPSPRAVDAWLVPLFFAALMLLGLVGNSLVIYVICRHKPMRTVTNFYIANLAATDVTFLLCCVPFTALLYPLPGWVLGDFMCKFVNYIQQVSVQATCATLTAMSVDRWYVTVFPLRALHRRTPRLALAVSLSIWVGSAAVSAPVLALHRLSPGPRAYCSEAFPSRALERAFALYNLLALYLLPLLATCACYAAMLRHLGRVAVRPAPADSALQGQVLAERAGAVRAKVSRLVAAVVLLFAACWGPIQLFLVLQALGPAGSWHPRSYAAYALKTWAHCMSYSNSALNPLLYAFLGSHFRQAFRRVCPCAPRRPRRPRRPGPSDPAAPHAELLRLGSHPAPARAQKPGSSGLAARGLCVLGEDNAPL
Sequence of Gonadotropin-releasing hormone receptor (Homo sapiens) (P30968 whole entry, looked up): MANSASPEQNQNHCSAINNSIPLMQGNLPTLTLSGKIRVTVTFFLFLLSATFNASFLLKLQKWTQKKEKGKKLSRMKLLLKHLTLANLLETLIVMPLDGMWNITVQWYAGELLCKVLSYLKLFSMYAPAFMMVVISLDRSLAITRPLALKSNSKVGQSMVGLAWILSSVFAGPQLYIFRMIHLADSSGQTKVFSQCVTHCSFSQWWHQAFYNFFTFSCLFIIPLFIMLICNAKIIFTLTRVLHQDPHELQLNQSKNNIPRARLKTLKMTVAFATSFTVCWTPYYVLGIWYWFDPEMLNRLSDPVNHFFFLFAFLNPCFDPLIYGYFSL
Sequence of D(2) dopamine receptor (Homo sapiens) (P14416 whole entry, looked up): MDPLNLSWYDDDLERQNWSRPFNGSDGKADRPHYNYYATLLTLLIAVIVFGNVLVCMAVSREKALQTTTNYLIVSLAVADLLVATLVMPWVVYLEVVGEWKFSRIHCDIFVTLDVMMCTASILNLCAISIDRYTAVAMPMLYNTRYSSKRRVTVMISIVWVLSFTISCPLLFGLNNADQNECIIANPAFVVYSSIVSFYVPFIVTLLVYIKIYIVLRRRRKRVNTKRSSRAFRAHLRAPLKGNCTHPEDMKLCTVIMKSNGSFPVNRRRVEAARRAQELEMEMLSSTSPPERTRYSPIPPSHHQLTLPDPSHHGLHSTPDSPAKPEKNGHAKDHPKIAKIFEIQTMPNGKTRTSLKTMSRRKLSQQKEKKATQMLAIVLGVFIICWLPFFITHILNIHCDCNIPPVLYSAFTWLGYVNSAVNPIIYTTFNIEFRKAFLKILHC

Turning to `Cc1cc(C)cc(N)c1`, the Potency result in test [1], in test [2], in test [3], in [4], in test [5] and in test [6] was “inactive” in each case. Besides, the Potency result in test [7], in test [8], in test [9], in test [10], in test [11] and in test [12] was “inactive” in each case. Also, the Potency result in [13], in [14], in test [15], in test [16], in test [17] and in test [18] was “inactive” in each case.
Consider `O=C1c2ccccc2C(=O)C1c1ccc2cc(S(=O)(=O)O)cc(S(=O)(=O)O)c2n1`, for which the Potency in test [1] is 58.9 µM (active). The Potency entry in test [2], in [3], in test [4], in [19], in test [6] and in test [7] was “inactive” each time. For the same molecule, the Potency result in test [8], in test [9], in [10], in [11], in [13] and in test [14] was “inactive” each time. Further, the Potency entry in test [15], in [16], in [17] and in test [18] was “inactive” throughout.
With `CC(C#N)(CCC(=O)O)N=NC(C)(C#N)CCC(=O)O` (stereo unspecified), the Potency entry in test [1], in test [2], in test [3], in test [4], in [19] and in [5] was “inactive” in each case. Moreover, the Potency entry in test [6], in [7], in test [8], in test [9], in test [10] and in test [13] was “inactive” each time. Also, the Potency entry in test [16], in test [17] and in [18] was “inactive” throughout.
Consider `CCCCCCCCCCCCCCCCCCOCC(O)CO` (stereo unspecified), for which the Potency result in [1], in [2], in test [3], in test [4], in test [19] and in test [5] was “inactive” each time. In addition, the Potency result in test [6], in test [7], in [8], in [9], in test [10] and in [12] was “inactive” throughout. In addition, the Potency result in test [13], in test [14], in [15], in test [16] and in test [17] was “inactive” throughout.
Take `CCCC(=O)Nc1ccc(O)c(C(C)=O)c1`: the Potency result in [1], in [2], in [3], in test [4], in test [19] and in [5] was “inactive” in each case. Moreover, the Potency result in [6], in [7], in test [8], in test [9], in test [10] and in [11] was “inactive” each time. Also, the Potency entry in test [12], in test [13], in test [14], in test [15], in test [17] and in test [18] was “inactive” each time.
As for `CC(=O)OC/C=C/c1ccccc1`, the Potency entry in [1], in test [2], in test [3], in [4], in test [19] and in test [5] was “inactive” in each case. For the same molecule, the Potency entry in test [6], in test [7], in test [8], in [9], in test [10] and in test [12] was “inactive” in each case. Moreover, the Potency result in test [13], in test [14], in test [15], in [16], in test [17] and in test [18] was “inactive” in each case.
In the case of `CCCCCCCCCOS(=O)(=O)O`, the Potency entry in [1], in test [2], in test [3], in [4], in test [19] and in test [5] was “inactive” in each case. Moreover, the Potency result in test [6], in [7], in test [8], in [9], in test [10] and in [12] was “inactive” each time. Besides, the Potency entry in test [13], in test [14], in test [15], in test [16], in test [17] and in test [18] was “inactive” in each case.
